Laboratory results reported in PubChem BioAssay (NCI).
The panel holds about 79,000 compounds, 15% with a hit somewhere; the sample as a whole holds those more often. A number with no mark means an inactive call. The source made the active and inactive calls. Rule as the data show it: active = growth inhibition above about 70%; inactive = the rest.

Legend:
[1] = NCI Yeast Anticancer Drug Screen. Data for the rad50 strain (AID 155);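 also: 0% = growth of vehicle-only cultures of the same strain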; settings: S. cerevisiae rad50 strain growth inhibition, active compounds read high
Outline: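 Inhibition values express reduced yeast growth in compound-treated cultures relative to vehicle-treated controls.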

[2] = NCI Yeast Anticancer Drug Screen. Data for the mec2-1 strain (AID 157); settings: S. cerevisiae mec2-1 strain, active compounds read high
Outline: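 Each compound was tested on mec2-1 yeast, a strain altered in DNA damage repair or cell cycle control. Growth inhibition is reported relative to vehicle.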

[3] = NCI Yeast Anticancer Drug Screen. Data for the sgs1 mgt1 strain (AID 161);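 also: 0% = growth of cultures given vehicle only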; settings: S. cerevisiae sgs1 mgt1 strain, active compounds read high
Outline: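 Read-out: growth inhibition vs vehicle controls. Cells: mutant yeast strain deficient in DNA damage repair.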

[4] = NCI Yeast Anticancer Drug Screen. Data for the cln2 rad14 strain (AID 165);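 also: 0% = growth equal to vehicle treated cultures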; settings: S. cerevisiae cln2 rad14 strain, active compounds read high
Outline: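 Test compounds were added to cln2 rad14 yeast cultures; inhibition of growth was then determined by comparison with vehicle treatment.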

[5] = NCI Yeast Anticancer Drug Screen. Data for the bub3 strain (AID 167); settings: S. cerevisiae bub3 mutant strain, active compounds read high
Outline: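 Steps: expose the mutant yeast strain to compound; grow alongside vehicle-treated cultures; measure growth; express inhibition against the vehicle cultures.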

[6] = NCI Yeast Anticancer Drug Screen. Data for the mlh1 rad18 strain (AID 175); settings: S. cerevisiae mlh1 rad18 strain growth inhibition, active compounds read high
Outline: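 Inhibition values reflect reduced growth of mutant yeast versus vehicle-treated controls following compound exposure; the mutations affect DNA damage repair.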

[7] = at 5.0 µM (retest, dose inferred, filed as 0.5)
[8] = at 50.0 µM (retest, dose inferred, filed as 5.0)

SMILES | growth inhibition [1, 7] | growth inhibition [1, 8] | growth inhibition ([1]; at 50.0 µM) | growth inhibition [2, 7] | growth inhibition [2, 8] | growth inhibition ([2]; at 50.0 µM) | growth inhibition [3, 7] | growth inhibition [3, 8] | growth inhibition ([3]; at 50.0 µM) | growth inhibition [4, 7] | growth inhibition [4, 8] | growth inhibition ([4]; at 50.0 µM) | growth inhibition [5, 7] | growth inhibition [5, 8] | growth inhibition ([5]; at 50.0 µM) | growth inhibition [6, 7] | growth inhibition [6, 8] | growth inhibition ([6]; at 50.0 µM)
CCCCCC(C)(C)N=C=S | 3% | 0% | 7% | -1% | 2% | -1.65% | -1% | -3% | -1.85% | 5% | 1% | 10.3% | 1% | 0% | 8.3% | -5% | 1% | -5.6%
CCCCN(CCCC)CC(O)c1ccc(CCc2ccccc2)cc1 (stereo not given) | -6% | 91% (active) | 99.2% (active) | 22% | 92% (active) | 98.7% (active) | 13% | 99% (active) | 99.5% (active) | -7% | 88% (active) | 98.7% (active) | -4% | 92% (active) | 76.2% (active) | 28% | 97% (active) | 99.3% (active)
COC(=O)NC1CCCCCCCCCCC1I (stereo not given) | -4% | 97% (active) | 98.5% (active) | 14% | 99% (active) | 82.3% (active) | -5% | 99% (active) | 17.1% | 19% | 99% (active) | -2.05% | -5% | 99% (active) | 3.35% | 5% | 98% (active) | 99% (active)
C=C1CC(Cn2cc(C)c(=O)[nH]c2=O)(c2ccc(Cl)cc2)OC1=O (stereo not given) | -7% | 82% (active) | 69.8% | -11% | 94% (active) | 73.1% (active) | -27% | 85% (active) | 74.2% (active) | 13% | 43% | 65% | 8% | 89% (active) | 78.3% (active) | 7% | 91% (active) | 85.3% (active)
CC1C(C(=O)O)CC([N+](=O)[O-])C(Cl)C1[N+](=O)[O-] (stereo not given) | 13% | 60% | 20.9% | -1% | 83% (active) | 87.4% (active) | -5% | 26% | 82.1% (active) | 15% | 44% | 35.4% | 11% | 88% (active) | 74.7% (active) | 9% | 93% (active) | 54.6%
NC(=O)c1ccccc1C(=O)O | -6% | 7% | 12.9% | -5% | -2% | 1.85% | 0% | 2% | -36.1% | 2% | 1% | 36.9% | 2% | 9% | 0.6% | -5% | 5% | 5.9%
O=C(N/C(=C\c1ccc(/C=C(\NC(=O)c2ccccc2)c2nc3ccccc3s2)cc1)c1nc2ccccc2s1)c1ccccc1 | 57% | 57% | 85.1% (active) | 32% | 32% | 87.5% (active) | 42% | 42% | 85.6% (active) | 38% | 38% | 84.7% (active) | 60% | 60% | 85.5% (active) | 28% | 28% | 83.8% (active)
COc1ccc(NNC(=O)c2ccccc2)cc1 | 29% | 97% (active) | 96.3% (active) | 9% | 95% (active) | 97.5% (active) | 13% | 98% (active) | 96.3% (active) | 3% | 97% (active) | 96.8% (active) | -9% | 98% (active) | 98.2% (active) | 13% | 98% (active) | 97.7% (active)
CC(=O)Oc1ccc(N=[N+]([O-])c2ccc(OC(C)=O)cc2)cc1 | 5% | 12% | 1.95% | 13% | 40% | -2.6% | 2% | 19% | 45.6% | 10% | 23% | 18.4% | -4% | 2% | 14.7% | -1% | 5% | -13%
O=[N+]([O-])c1ccccc1SCc1ccccc1 | 17% | 47% | 85.4% (active) | -18% | 35% | 15.8% | 16% | 49% | 54.7% | 15% | 43% | 44% | -1% | 79% (active) | 30.8% | 13% | 74% (active) | 52.6%
C/C=C/C(=O)NCC(C(C)C)/[N+]([O-])=N/O (stereo not given) | 94% (active) | 95% (active) | 91.8% (active) | 95% (active) | 95% (active) | 93.3% (active) | 97% (active) | 97% (active) | 93.3% (active) | 80% (active) | 82% (active) | 91.2% (active) | 87% (active) | 86% (active) | 91.8% (active) | 97% (active) | 97% (active) | 91.9% (active)
BrC(Br)=C1C(=C(Br)Br)C(Br)C1Br (stereo not given) | 31% | 69% | 61.6% | -10% | 59% | 77.4% (active) | 72% (active) | 94% (active) | 83.8% (active) | 19% | 53% | 55% | 18% | 66% | 73% (active) | 40% | 71% (active) | 71.6% (active)
O=C(Nc1cccc(Cl)c1)OCCN(CCOC(=O)Nc1cccc(Cl)c1)C(=O)Nc1cccc(Cl)c1 | 31% | 76% (active) | 77.8% (active) | 27% | 80% (active) | 51.4% | 36% | 83% (active) | 90.9% (active) | 54% | 77% (active) | 90.4% (active) | 53% | 79% (active) | 80.4% (active) | 62% | 81% (active) | 83.2% (active)
O=C(O)COc1cc(Br)cc(Br)c1-c1ccccc1 | 2% | 36% | 65.2% | 14% | 70% (active) | 59.5% | -10% | 39% | 71.2% (active) | 2% | 56% | 65% | -3% | 46% | 29.8% | 22% | 78% (active) | 67.7%
COc1cc(C(c2cc3c(cc2O)OCO3)N2CCN(C(c3ccc(O)c(OC)c3)c3cc4c(cc3O)OCO4)CC2)ccc1O (stereo not given) | -1% | 98% (active) | 99.2% (active) | 3% | 99% (active) | 99.3% (active) | -3% | 97% (active) | 99.5% (active) | 2% | 82% (active) | 96.7% (active) | -1% | 99% (active) | 99% (active) | 2% | 98% (active) | 98.5% (active)
Cc1cc(O)ccc1SC#N | -11% | 53% | 87.2% (active) | -22% | 32% | 80% (active) | -13% | 28% | 79.9% (active) | -3% | 21% | 73.4% (active) | -11% | 57% | 79.3% (active) | 7% | 66% | 83.5% (active)
O=C(Nc1cc(Cl)c(Cl)cc1Cl)C(=O)C(C(=O)c1ccc2ccccc2c1)C1OC(=O)c2ccccc21 (stereo not given) | 17% | 17% | 67.7% | 2% | 2% | 37.2% | 15% | 15% | 63.9% | 6% | 6% | 64.5% | -8% | -8% | 59.2% | -14% | -14% | 40%
CCCNC(=O)c1ccccc1 | -1% | -5% | 4% | 2% | -2% | 13.2% | 1% | -5% | 2.85% | -6% | -2% | 70.8% (active) | -5% | -9% | 22.7% | -2% | -5% | 7.6%
O=C1/C(=N/N=C(c2ccccc2)c2ccccc2)c2ccccc2-c2ccccc21 | 7% | 65% | 60.9% | 1% | 14% | 0.45% | -1% | 23% | -2.6% | 2% | -5% | 0.15% | 7% | 27% | 8.5% | 7% | 44% | 72.3% (active)
NC(N)=Nc1ccc(Cc2ccc(N=C(N)N)cc2)cc1 | 0% | -3% | -33.2% | 0% | -4% | -58% | 2% | 0% | -17.9% | 3% | 2% | 45% | 3% | 2% | -10.2% | -6% | -4% | -39%
